The record followed here is PubChem BioAssay (EPA / NIEHS).

The structures appear in SMILES notation. Active and inactive are the calls of the source. Rule for the calls: active = hit-call score of the fitted dose curve at least 0.9, where 1 is the maximum; inactive = score below 0.9.

Assay [1] can be described thus: APR_HepG2_CellCycleArrest_24hr: Apredica 24-hour HepG2 Assay for Cell Cycle Arrest (AID 2282905).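 Note: cell cycle arrest scored as ratio of 2N to 4N nuclear DNA content.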 The settings on record: imaging, actives raise or lower the signal. In a few lines: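 Compounds (0.39 to 200 uM, final DMSO 0.5% v/v) are applied to HepG2 cells for 24 hours; cells are then fixed, permeabilized and nuclei labeled with Hoechst 33342. Automated imaging measures DNA content, and activity is fitted in both directions against DMSO.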

Assay [2] is described as follows: APR_HepG2_NuclearSize_24hr: Apredica 24-hour HepG2 Assay for Nuclear Size (AID 2282907). The following applies: high-content imaging, actives raise or lower the signal. In a few lines:
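Nuclear size is measured by fluorescence high-content imaging of Hoechst-labelled HepG2 nuclei after 24 hr of treatment (0.39–200 uM, 0.5% DMSO). Cells are fixed in 3.7% formaldehyde before staining, and DMSO serves as the baseline for bidirectional curve fitting.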

Assay [3] can be described thus: APR_HepG2_CellLoss_24hr: Apredica 24-hour HepG2 Assay for Cell Loss (AID 2282908).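 For AC50: fit in both directions so a hit may be cell loss or gain.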 The following applies: high-content imaging. A digest of the protocol:
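Nuclear count serves as the viability measure: treated cells are fixed, permeabilized and labelled with Hoechst 33342, and six images per well are analysed to identify valid nuclei. Doses span 0.39–200 uM, and activity in either direction is scored against DMSO.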

The nature of assay [4]: APR_HepG2_MicrotubuleCSK_24hr: Apredica 24-hour HepG2 Assay for Microtubule CSK Stabilty (AID 2282909). The settings on record: HepG2 microtubule cytoskeleton imaging, actives raise or lower the signal. A digest of the protocol: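 Compounds were applied to HepG2 cells for 24 hours across 0.39–200 uM in duplicate, with final DMSO at 0.5% v/v. Fixed, permeabilized cells were labeled for alpha-tubulin and nuclei, and tubulin fluorescence was quantified by imaging, fitted bidirectionally against DMSO.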

Assay [5] in a line: APR_HepG2_MitoMembPot_24hr: Apredica 24-hour HepG2 Assay for Mitochondrial Membrane Potential (AID 2282911). The following applies: imaging, actives raise or lower the signal. A digest of the protocol: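 Cells are dosed for 24 hr across 0.39 to 200 uM with solvent held at 0.5% DMSO. They are then stained with 250 nM MitoTracker Red CMXRos for 30 min, fixed in 3.7% formaldehyde and imaged.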

The nature of assay [6]: APR_HepG2_MitoMass_24hr: Apredica 24-hour HepG2 Assay for Mitochondrial Mass (AID 2282912). The following applies: high-content imaging, actives raise or lower the signal. A digest of the protocol: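 After 24 hr of treatment at 0.39 to 200 uM, HepG2 cells take up 250 nM MitoTracker Red CMXRos for 30 min and are then fixed with 3.7% formaldehyde. Per-well images are quantified, and any change in either direction is scored against solvent.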

Assay [7] is described as follows: APR_HepG2_p53Act_24hr: Apredica 24-hour HepG2 Assay for p53 Activation (AID 2282913).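 Note: p53 protein immunofluorescence averaged per cell in HepG2 with Hoechst nuclei.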 The settings on record: high-content imaging, actives raise or lower the signal. In a few lines: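 Human HepG2 liver cells; 24 hr cpd treatment, 0.39–200 uM, 0.5% DMSO final. Fixed in 3.7% formaldehyde, permeabilized with 0.5% Triton X-100, stained with anti-p53/Cy5 plus Hoechst 33342. Six images per well at 20x; gain or loss vs DMSO.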

The nature of assay [8]: APR_HepG2_CellCycleArrest_72hr: Apredica 72-hour HepG2 Assay for Cell Cycle Arrest (AID 2282914). The following applies: high-content imaging, actives raise or lower the signal. A digest of the protocol: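 Read-out is Hoechst-stained nuclear DNA content measured by automated fluorescence imaging (20x, six images per well), fitted in both directions relative to DMSO. Human HepG2 liver cells received 0.39–200 uM compound for 72 hr at 0.5% v/v DMSO.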

Assay [9] can be described thus: APR_HepG2_CellLoss_72hr: Apredica 72-hour HepG2 Assay for Cell Loss (AID 2282915). The following applies: high-content imaging. A digest of the protocol: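 HepG2 cells exposed 72 h to compound at 0.39–200 uM (10 concentrations, duplicate) in 0.5% DMSO. Fixed with 3.7% formaldehyde and Hoechst 33342-stained. Imaged at 20x; nuclear count gives cell number, fitted bidirectionally versus DMSO.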

The nature of assay [10]: APR_HepG2_P-H2AX_72hr: Apredica 72-hour HepG2 Assay for H2AX Phosphorylation (AID 2282916).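 Note: phospho-histone H2A.x immunostain intensity per cell marking DNA damage.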 The following applies: imaging, actives raise or lower the signal. In a few lines:
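Human hepatoma HepG2 cells are dosed across ten concentrations (0.39 to 200 uM, 0.5% v/v DMSO) and incubated 72 hr. Phospho-histone H2A.x is then detected by antibody staining alongside c-Jun and Hoechst, and quantified by automated fluorescence imaging.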

Assay [11] can be described thus: APR_HepG2_MicrotubuleCSK_72hr: Apredica 72-hour HepG2 Assay for Microtubule CSK Stabilty (AID 2282919). The settings on record: HepG2 microtubule cytoskeleton, high-content imaging, actives raise or lower the signal. A digest of the protocol: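 HepG2, 72 hr cmpd exposure, 0.39–200 uM (10 pts, duplicate), 0.5% DMSO. 3.7% formaldehyde fix, 0.5% Triton perm, anti-alpha-tubulin/Cy5 plus Hoechst. HCS fluorescence intensity; bidirectional fit vs DMSO baseline; taxol as positive control.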

The nature of assay [12]: APR_HepG2_P-H2AX_24hr: Apredica 24-hour HepG2 Assay for H2AX Phosphorylation (AID 2282920). The following applies: high-content imaging, actives raise or lower the signal. In a few lines: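 HepG2, 24 hr, cpd 0.39–200 uM (10 conc, duplicate), DMSO 0.5% v/v final. Fix 3.7% formaldehyde, Triton X-100 permeabilize, anti-phospho-H2A.x 1:200 + Hoechst 2 ug/mL. Imaged, bidirectional fit vs DMSO.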

Assay [13] can be described thus: APR_HepG2_StressKinase_72hr: Apredica 72-hour HepG2 Assay for Stress Kinase (AID 2282921). The following applies: HepG2 stress kinase (phospho-c-Jun) imaging, actives raise or lower the signal. A digest of the protocol:
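After a 72 h compound treatment spanning 0.39 to 200 uM, formaldehyde-fixed cells are labelled for phosphorylated c-Jun and nuclei, imaged by automated fluorescence microscopy, and activity is fitted in both directions relative to DMSO controls.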

Assay [14] can be described thus: APR_HepG2_StressKinase_24hr: Apredica 24-hour HepG2 Assay for Stress Kinase (AID 2282922). The settings on record: HepG2 stress kinase (phospho-c-Jun) imaging, actives raise or lower the signal. In a few lines:
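Read-out: phospho-c-Jun immunofluorescence (Cy3 secondary) quantified by high-content imaging at 20x, nuclei defined by Hoechst 33342. Human HepG2 liver cells dosed 24 hr, 0.39–200 uM, DMSO 0.5% v/v; gain or loss of signal fitted relative to DMSO.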

Assay [15] is described as follows: APR_HepG2_p53Act_72hr: Apredica 72-hour HepG2 Assay for p53 Activation (AID 2282923).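 Note: average cellular p53 protein immunofluorescence intensity in HepG2 cells.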 The following applies: high-content imaging, actives raise or lower the signal. In a few lines:
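Imaging-based endpoint: after 72 hr compound exposure (up to 200 uM, 0.5% DMSO), fixed and permeabilized monolayers were labelled with anti-p53 antibody and imaged; signal change in either direction was fitted relative to DMSO controls.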

Assay [16] can be described thus: APR_HepG2_MitoMass_72hr: Apredica 72-hour HepG2 Assay for Mitochondrial Mass (AID 2282924).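 Note: MitoTracker Red CMXRos stain intensity per cell imaged as mitochondrial mass.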 The following applies: high-content imaging, actives raise or lower the signal. In a few lines: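 Read-out: MitoTracker Red fluorescence intensity from automated imaging (20x, six fields per well) in human HepG2 liver cells. Dosing ran 72 hr, 0.39–200 uM, 0.5% DMSO; bidirectional curve fitting versus DMSO baseline.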

A short description of assay [17]: APR_HepG2_MitoMembPot_72hr: Apredica 72-hour HepG2 Assay for Mitochondrial Membrane Potential (AID 2282917). The following applies: imaging, actives raise or lower the signal. A digest of the protocol: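 HepG2 cells dosed 72 hr with compound at 0.39–200 uM in duplicate, 0.5% v/v DMSO final. Mitochondria stained with 250 nM MitoTracker Red CMXRos for 30 min before formaldehyde fixation, imaged by high-content fluorescence; bidirectional fit versus DMSO.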

Assay [18] is described as follows: APR_HepG2_NuclearSize_72hr: Apredica 72-hour HepG2 Assay for Nuclear Size (AID 2282925). The settings on record: high-content imaging, actives raise or lower the signal. A digest of the protocol:
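Read-out: nuclear diameter from Hoechst 33342 images (ArrayScan, 20x, six fields/well), via cell-cycle image analysis. HepG2 were dosed 0.39–200 uM for 72 hr in 0.5% DMSO. Bidirectional fit relative to DMSO.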

The nature of assay [19]: APR_HepG2_MitoticArrest_72hr: Apredica 72-hour HepG2 Assay for Mitotic Arrest (AID 2282918). The following applies: high-content imaging, actives raise or lower the signal. A digest of the protocol:
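Read-out is phospho-histone H3 immunofluorescence with Hoechst nuclear segmentation, imaged at 20x. Human HepG2 liver cells received ten concentrations (0.39–200 uM, final DMSO 0.5% v/v) for 72 hr before fixation. Gain or loss of signal was fitted relative to DMSO.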

Turning to `CCN(C(=O)c1cc(C)cc(OC[C@H](C)Nc2ccncc2)c1)C(C)C`, the compound was called inactive in assay [1], in assay [2], in assay [3], in [4], in assay [5] and in assay [6]. In addition, the compound was called inactive in [7], in assay [8], in assay [9], in [10], in [11] and in [12]. The outcome in assay [13], in assay [14], in [15] and in assay [16] was inactive.
As to `CC[C@H]1OC(=O)[C@H](C)[C@@H](O[C@H]2C[C@@](C)(OC)[C@@H](O)[C@H](C)O2)[C@H](C)[C@@H](O[C@@H]2O[C@H](C)C[C@H](N(C)C)[C@H]2O)[C@](C)(O)C[C@@H](C)C(=O)[C@H](C)[C@@H](O)[C@]1(C)O`, the compound was called inactive in assay [1], in assay [2], in assay [3], in assay [4], in [5] and in assay [6]. Moreover, the call in assay [7], in [8], in assay [10], in assay [17], in assay [11] and in assay [12] was inactive. Moreover, the call in [13], in [14], in [15], in assay [16] and in [18] was inactive.
On to `C=CCCCCCCCCC(=O)O`, for which the call in assay [1], in assay [2], in assay [3], in [4], in assay [5] and in assay [6] was inactive. Also, the compound was classed as inactive in assay [7], in assay [8], in assay [10], in assay [17], in assay [19] and in assay [11]. Moreover, the compound was called inactive in assay [12], in [13], in assay [14], in assay [15] and in [16].
One may read the AC50 as the concentration giving half of the maximal activity seen. For `CCCN(C1CCN(C(=O)C2CCNCC2)CC1)[C@@H]1CCc2ccc(OC)cc2C1`, the compound was classed as inactive in [1], in assay [2], in [4], in assay [5], in assay [7] and in [8]. The compound was called inactive in assay [11], in [13] and in [14]. For the same compound, the AC50 in [3] is 100 µM (active); in assay [6], 100 µM (active); in assay [10] it was 64 µM (active); in [19], 53 µM (active); in assay [12], 80.8 µM (active); in [15] it was 68.9 µM (active). Further, in assay [16], the half-maximal activity concentration (AC50) was 111 µM (active).
